GCN5L2 inh = GCN5L2 (KAT2A) acetyltransferase inhibition | Q92830 | GCN5L2 HAT assay, ThioGlo1 CoA-SH fluorescence | Potency, µM (doses to about 58.9 µM), inactives show at the highest dose activity change, negative = inhibition, hits mostly inhibitors | actives 0.21% (n = 390,000) | AID 504327
Target sequence (Q92830 whole entry, looked up): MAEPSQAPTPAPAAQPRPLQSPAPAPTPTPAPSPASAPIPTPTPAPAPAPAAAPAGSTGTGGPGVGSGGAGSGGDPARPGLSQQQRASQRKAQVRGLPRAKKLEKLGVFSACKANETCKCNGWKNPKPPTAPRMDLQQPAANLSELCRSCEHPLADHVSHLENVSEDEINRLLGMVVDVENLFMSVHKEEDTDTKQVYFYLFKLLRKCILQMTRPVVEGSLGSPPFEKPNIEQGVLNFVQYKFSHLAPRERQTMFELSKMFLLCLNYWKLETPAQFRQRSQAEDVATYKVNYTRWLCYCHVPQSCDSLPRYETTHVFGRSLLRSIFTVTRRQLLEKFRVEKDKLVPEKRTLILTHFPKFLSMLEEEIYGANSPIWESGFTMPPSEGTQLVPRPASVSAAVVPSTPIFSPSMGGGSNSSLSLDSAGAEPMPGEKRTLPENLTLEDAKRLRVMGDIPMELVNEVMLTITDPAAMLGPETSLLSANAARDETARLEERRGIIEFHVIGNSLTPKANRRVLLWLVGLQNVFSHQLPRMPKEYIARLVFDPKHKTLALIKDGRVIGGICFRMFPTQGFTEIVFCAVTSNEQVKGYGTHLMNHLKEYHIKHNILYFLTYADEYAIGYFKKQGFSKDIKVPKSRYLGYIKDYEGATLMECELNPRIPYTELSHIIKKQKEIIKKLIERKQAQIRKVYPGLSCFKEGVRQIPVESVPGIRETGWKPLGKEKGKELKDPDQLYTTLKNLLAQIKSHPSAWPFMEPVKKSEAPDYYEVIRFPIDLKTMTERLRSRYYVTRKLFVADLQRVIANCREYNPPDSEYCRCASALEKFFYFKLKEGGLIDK
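GCN5L2 (20nM final) in 50mM HEPES, 0.1mM EDTA pH 7.5, 0.01% Tween-20 was preincubated 15 min at room temperature with compound, then given ThioGlo1 (50uM), H3(1-25) peptide (75uM) and acetyl-CoA (70uM); CoA-thiol fluorescence (Ex340/Em540) was read at 0 and 20 min.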
VDR inhibitor = blocks the human vitamin D receptor; P11473; VDR-SRC2-3 peptide fluorescence polarization, 2 h; Potency, µM, for inactives: max response, negative = inhibition, most hits filed as inhibitors; actives 0.93% (n = 400,000)
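FP read-out; VDR + SRC2-3 coactivator peptide; 23 nl compound by pintool; 2 h RT incubation; reagents held at 4 deg C, protected from light.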
DT40 TDP1 CPT = DT40-hTDP1 cell growth loss with CPT; chicken DT40 Tdp1-/-;hTDP1 cells + 20 nM CPT, ATP luminescence, 48 h; actives 12% (n = 420,000); Potency, µM (titrated, usually from 46.2 µM), inactives show at the top dose activity change, negative = growth inhibition, usual class: inhibitors; note: nearly all actives have a fitted effect of over 55% in size
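Chicken DT40 Tdp1-/- cells stably complemented with human TDP1 were seeded at 400 cells/well in medium containing 20 nM camptothecin, exposed to pin-transferred compounds, and grown at 37 °C for at least 48 hr. Viability was read as ATP luminescence.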
PLK1 PBD inh = inhibitors of human PLK1 polo-box domain binding; P53350; Plk1 PBD binding of FITC phosphopeptide, fluorescence polarization; Potency, µM, for the others: max response, negative = inhibition, most hits filed as inhibitors; actives 2.8% (n = 360,000); note: series mostly up to about 57 µM; nearly all actives have a fitted effect of over 65% in size
TDP1 block = inhibitors of human tyrosyl-DNA phosphodiesterase TDP1 | recombinant TDP1, AlphaScreen DNA substrate cleavage | Potency, µM (titrated, usually from 130 µM), for the others: top-dose activity change, negative = inhibition, actives largely listed as inhibitors | actives 0.28% (n = 350,000) | AID 485290; note: nearly all actives have a fitted effect of over 40% in size
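Tdp1 1 nM final; 15 min RT w/ cpd; substrate 15 nM, 5 min; beads 10 ug/ml, 10 min; AlphaScreen read. Neg ctrl: no enzyme.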
TDP1 cell noCPT = qHTS for Inhibitors of human tyrosyl-DNA phosphodiesterase 1 (TDP1): qHTS in cells in absence of CPT; DT40 Tdp1-/- hTDP1 cells, no CPT, ATP luminescence, 48 h; Potency, µM (top dose mostly 46.2 µM), for inactives: at the top dose activity change, negative = growth inhibition, actives largely listed as inhibitors; AID 686978, 2013; actives 15% (n = 420,000); note: nearly all actives have a fitted effect of over 55% in size
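A cellular qHTS used chicken DT40 cells lacking endogenous Tdp1 but carrying stably transfected human TDP1. Compounds were applied without camptothecin, and cell growth kinetics were judged by ATP-dependent luminescence after ≥48 hr.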
* hit, by the source's call; [ ] = another dose, or the depositor's remark. Hits are enriched below; roughly 18% of the tested compounds scored in any of these assays. Calls come from the whole dose curve; as a rule, active = well fitted curve in the direction sought with a large enough effect; inconclusive = small, poorly fitted or top-dose-only effect, or another doubt; inactive = no such curve, though single readings can be large; an effect the other way counts as inactive or inconclusive. % is set by controls: 0 for no effect and ±100 for the full control effect; potency is the fitted concentration of half-maximal effect.

What do the screens show for `Cc1ccc(-c2csc(N3CCN(c4cc5c(cc4Cl)nc(-c4ccncc4)n5CCN4CCCCC4)CC3)n2)cc1`?
GCN5L2 inh: -9%; VDR inhibitor: -25%; DT40 TDP1 CPT: inconclusive; PLK1 PBD inh: inconclusive; TDP1 cell noCPT: inconclusive

Results for Cc1cc2nn(-c3ccc(F)cc3)nc2cc1NC(=O)c1cccc([N+](=O)[O-])c1C ?
GCN5L2 inh: -7%; VDR inhibitor: 15%; TDP1 block: -1%

How did OC[C@@H]1CN(Cc2ccc(-c3ccccc3)cc2)C[C@H](n2cnc3c(NCc4ccncc4)ncnc32)O1 do in these assays?
DT40 TDP1 CPT: 2.9µM*; PLK1 PBD inh: -2%; TDP1 cell noCPT: 3.3µM*

What do the screens show for `CCOC(=O)CN1C(C(=O)c2ccccc2)=C(OC(=O)c2ccccc2)c2ccccc2S1(=O)=O`?
GCN5L2 inh: -10%; VDR inhibitor: 9%; DT40 TDP1 CPT: 21µM*; TDP1 block: 2%; TDP1 cell noCPT: 26µM*

How did CCc1c(C)nc(N2CCN(c3cccc(OC)c3)CC2)[nH]c1=O do in these assays?
GCN5L2 inh: 1%; VDR inhibitor: -14%; DT40 TDP1 CPT: inconclusive; PLK1 PBD inh: 5%; TDP1 cell noCPT: inconclusive

How did CCCS(=O)(=O)N1CCN(C(=O)CCC2CCCC2)CC1 do in these assays?
GCN5L2 inh: -15%; VDR inhibitor: -9%; DT40 TDP1 CPT: 0%; PLK1 PBD inh: -6%; TDP1 block: 3%; TDP1 cell noCPT: -10%

Results for CC(C)N1C(=O)/C(=C/c2nc3ccccc3c(=O)n2-c2ccccc2)c2ccccc21 ?
GCN5L2 inh: -5%; VDR inhibitor: 71µM*; DT40 TDP1 CPT: 21µM*; PLK1 PBD inh: -10%; TDP1 block: 8%; TDP1 cell noCPT: 23µM*

Results for C[C@H]1CN(S(=O)C(C)(C)C)[C@H](CCO)/C1=C\CCO (stereo partly drawn) ?
VDR inhibitor: -17%; DT40 TDP1 CPT: 26%; PLK1 PBD inh: -17%; TDP1 cell noCPT: 9%

What do the screens show for `Cc1ccccc1-c1ccc2ncnc(N(C)C)c2c1`?
GCN5L2 inh: -5%; VDR inhibitor: -5%; DT40 TDP1 CPT: inconclusive; TDP1 cell noCPT: inconclusive

What do the screens show for `COc1cc(OC)c(NC(=O)Nc2ccccc2OCc2cc(=O)n3cc(C)ccc3n2)cc1Cl`?
GCN5L2 inh: -10%; VDR inhibitor: 4%; DT40 TDP1 CPT: 8.2µM*; TDP1 block: 3%; TDP1 cell noCPT: 9.2µM*

How did Cn1c(=N)n(CC(=O)C(C)(C)C)c2ccccc21 do in these assays?
GCN5L2 inh: -3%; VDR inhibitor: -17%; DT40 TDP1 CPT: inconclusive; PLK1 PBD inh: 1%; TDP1 block: 5%; TDP1 cell noCPT: -49%

Results for O=C(O)C1CCCCC1C(=O)NCc1ccccn1 (stereo not drawn) ?
GCN5L2 inh: 14%; VDR inhibitor: 3%; DT40 TDP1 CPT: -10%; PLK1 PBD inh: -7%; TDP1 block: -5%; TDP1 cell noCPT: -4%

Results for COc1ccc2ccccc2c1-c1sc(Nc2ccccc2)n[n+]1-c1ccc(F)cc1 ?
GCN5L2 inh: 0%; VDR inhibitor: -19%; DT40 TDP1 CPT: 21µM*; PLK1 PBD inh: -12%; TDP1 cell noCPT: 13µM*

What do the screens show for `O=C(COC(=O)C12CC3CC(CC(O)(C3)C1)C2)NCc1ccco1`?
VDR inhibitor: -9%; TDP1 block: -9%

Results for O=C(C[n+]1cccc2ccccc21)c1ccc(Br)cc1 ?
GCN5L2 inh: -6%; VDR inhibitor: -21%; DT40 TDP1 CPT: inconclusive; PLK1 PBD inh: -17%; TDP1 cell noCPT: inconclusive

How did Cc1c(N)cc2c(c1N)C(C)(C)CC2(C)C do in these assays?
VDR inhibitor: 9%; DT40 TDP1 CPT: -28%; PLK1 PBD inh: 2%; TDP1 cell noCPT: -26%

Results for CC1CS(=O)(=O)CCN1/N=C/c1ccc([N+](=O)[O-])o1 (stereo not drawn) ?
DT40 TDP1 CPT: -9%[21.1 µM]; TDP1 cell noCPT: inconclusive

Results for C=CCn1c(O)c(C2=c3ccccc3=NC2=O)sc1=Nc1ccc(O)cc1 ?
GCN5L2 inh: -10%; VDR inhibitor: -4%; DT40 TDP1 CPT: 23µM*; PLK1 PBD inh: 3%; TDP1 cell noCPT: inconclusive

How did CC(=O)Nc1ccc(-c2ccnc3c2CC(C(=O)NCCC(F)(F)F)O3)cc1 (stereo not drawn) do in these assays?
DT40 TDP1 CPT: 13µM*; PLK1 PBD inh: 2%; TDP1 cell noCPT: 15µM*

How did Cc1cccc(C)c1NC(=O)CSc1nc(-c2cccs2)cc(C(F)(F)F)n1 do in these assays?
GCN5L2 inh: -5%; VDR inhibitor: 5%; DT40 TDP1 CPT: 15µM*; TDP1 block: 0%; TDP1 cell noCPT: 18µM*

How did C=C(C)C(=O)Nc1cccc(C2=NOC3(C2)C[C@H](C(N)=O)N(C(=O)COc2ccc(Cl)cc2)C3)c1 (stereo partly drawn) do in these assays?
GCN5L2 inh: -15%; VDR inhibitor: -9%; DT40 TDP1 CPT: -1%; PLK1 PBD inh: 24µM*; TDP1 block: 11µM*; TDP1 cell noCPT: -7%

What do the screens show for `COc1ccc(-c2nnc(SCC(=O)N3CCCCC3)o2)cc1OC`?
GCN5L2 inh: -3%; VDR inhibitor: -4%; DT40 TDP1 CPT: -9%; PLK1 PBD inh: -19%; TDP1 block: 0%; TDP1 cell noCPT: -24%

What do the screens show for `CCNC(=S)NNC(=O)c1cc(-c2cccc(OC)c2)nc2ccccc12`?
GCN5L2 inh: -3%; VDR inhibitor: -19%; DT40 TDP1 CPT: inconclusive; PLK1 PBD inh: -1%; TDP1 block: 10%; TDP1 cell noCPT: 16µM*

Results for C=CCNC(=S)NNC(=O)COc1ccc(Br)cc1 ?
GCN5L2 inh: -2%; VDR inhibitor: -18%; DT40 TDP1 CPT: 2%; PLK1 PBD inh: -13%; TDP1 block: 3%; TDP1 cell noCPT: -2%

What do the screens show for `O=C(CN1C(=O)CCSc2ccc(S(=O)(=O)N3CCCC3)cc21)Nc1ccccc1`?
GCN5L2 inh: -5%; VDR inhibitor: -10%; DT40 TDP1 CPT: -4%; PLK1 PBD inh: -4%; TDP1 block: 4%; TDP1 cell noCPT: -1%

Results for O=C(NCCCN1CCCC1=O)C1CCN(S(=O)(=O)c2cc(C(F)(F)F)ccc2Cl)CC1 ?
GCN5L2 inh: 0%; VDR inhibitor: 1%; DT40 TDP1 CPT: 15µM*; PLK1 PBD inh: -11%; TDP1 block: 0%; TDP1 cell noCPT: inconclusive

Screening data from PubChem BioAssay.
